Results taken from PubChem BioAssay (EPA / NIEHS).
Inconclusive results are not listed. Active and inactive are the calls of the source. Rule for the calls, unless noted: active = hit-call score of the fitted dose curve at least 0.9, where 1 is the maximum; inconclusive = response in the unintended direction; inactive = score below 0.9.

Columns and labels:
[1] = Tanguay_ZF_120hpf_PE_legacy: (Legacy) Oregon State University Tanguay Lab 120 Hour Post-fertilization zebrafish Assay for Pericardial Edema (AID 2283640)
Procedure, shortened: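 Scoring was binary, by brightfield microscopy at 120 hpf, and skipped where mortality occurred. Wild-type embryos were kept under sealed, foil-covered static exposure at 28C in 0.64% (vol/vol) DMSO.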

[2] = Tanguay_ZF_120hpf_BRAI_legacy: (Legacy) Oregon State University Tanguay Lab 120 Hour Post-fertilization zebrafish Assay for Brain Malformation (AID 2283641)
Procedure, shortened: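 Binary brightfield scoring of brain malformation at 120 hpf in Tropical 5D larvae held under static exposure at 28C (0.64% v/v DMSO), non-mortality endpoints skipped if dead. Positive control: 5uM trimethyltin chloride; fit versus DMSO.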

[3] = Tanguay_ZF_120hpf_SOMI_legacy: (Legacy) Oregon State University Tanguay Lab 120 Hour Post-fertilization zebrafish Assay for Somite Malformation (AID 2283647)
Procedure, shortened: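 Binary somite-defect scoring at 120 hpf, omitted for embryos that died, in wild-type (Tropical 5D) zebrafish with chorion removed by pronase at 4 hpf; static exposure began 6 hpf, single embryos per well, 28C, 0.64% DMSO; fitted positive versus DMSO.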

[4] = Tanguay_ZF_120hpf_PFIN_legacy: (Legacy) Oregon State University Tanguay Lab 120 Hour Post-fertilization zebrafish Assay for Pectoral Fin Malformation (AID 2283648);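 note: each larva judged yes or no for fin defect by brightfield with dead larvae skipped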
Procedure, shortened: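 Binary pectoral fin malformation call at 120 hpf by brightfield microscopy; 5D wild-type zebrafish, chorion removed at 4 hpf, one embryo per well from 6 hpf, static exposure at 28C; DMSO (0.64% final) as baseline.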

[5] = Tanguay_ZF_120hpf_CFIN_legacy: (Legacy) Oregon State University Tanguay Lab 120 Hour Post-fertilization zebrafish Assay for Caudal Fin Malformation (AID 2283649)
Procedure, shortened: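 Binary brightfield scoring of caudal fin defects at 120 hpf after static, light-shielded exposure at 28C from 6 hpf. Tropical 5D embryos, chorion removed with pronase at 4 hpf, final DMSO 0.64%.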

[6] = Tanguay_ZF_120hpf_PIG_legacy: (Legacy) Oregon State University Tanguay Lab 120 Hour Post-fertilization zebrafish Assay for Pigmentation Malformation (AID 2283650)
Procedure, shortened: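 Brightfield scoring of pigmentation malformation at 120 hpf, recorded as binary present/absent per larva. Exposure: dechorionated 5D wild-type embryos, one per well, static from 6 hpf at 28C, final DMSO 0.64% (vol/vol). Dead embryos not scored.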

[7] = Tanguay_ZF_120hpf_CIRC_legacy: (Legacy) Oregon State University Tanguay Lab 120 Hour Post-fertilization zebrafish Assay for Circulatory Malformation (AID 2283651)
Procedure, shortened: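 Embryos are dechorionated at 4 hpf, plated one per well at 6 hpf, then held under static exposure at 28C until 120 hpf. Malformations are recorded as binary calls; mortality excludes other endpoints.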

[8] = Tanguay_ZF_120hpf_SWIM_legacy: (Legacy) Oregon State University Tanguay Lab 120 Hour Post-fertilization zebrafish Assay for Swim Bladder Malformation (AID 2283654);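 note: swim bladder malformation in each larva scored yes or no under brightfield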
Procedure, shortened: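 Tropical 5D embryos dechorionated at 4 hpf; 1 embryo/well from 6 hpf; static, sealed, dark exposure at 28C until 120 hpf; final DMSO 0.64%; 5uM trimethyltin chloride positive control; swim bladder defect recorded yes/no; dead embryos not scored.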

[9] = Tanguay_ZF_120hpf_NC_legacy: (Legacy) Oregon State University Tanguay Lab 120 Hour Post-fertilization zebrafish Assay for Notochord and Tail Malformation (AID 2283656)
Procedure, shortened: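 Binary scoring of notochord distortion by brightfield microscopy; embryos dying were not scored. Wild-type Tropical 5D embryos, chorion removed, exposed singly and statically from 6 to 120 hpf, 28C, sealed, 0.64% DMSO.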

[10] = system: Thyroperoxidase (TPO), gene 54314; test: CCTE_Simmons_AUR_rTPO: CCTE's Amplex UltraRed Assay for Thyroperoxidase (TPO) Inhibition, Simmons Lab (AID 2283662);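 for AC50: potency for loss of signal meaning inhibition of peroxidase activity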
Procedure, shortened: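 Rat thyroid microsomal TPO + 25 uM AUR in 200 mM K phosphate; cpd 5 nM–87.5 uM [final], 8 conc, 0.5% DMSO; 300 uM H2O2 starts rxn; 37C dark 30 min; endpoint FI 544/590 nm; n=3.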

[11] = CCTE_Simmons_CellTiterGLO_HEK293T: Viability Assessment in CCTE's Assays for Thyroperoxidase (TPO) Inhibition, Simmons Lab (AID 2283665);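 for AC50: cells exposed to compound for 24 h before readout; actives reduce ATP signal below DMSO vehicle meaning cytotoxicity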
Procedure, shortened: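 Cells were seeded overnight, then exposed to an eight-point series up to 87.5 uM final for 24 hours. CellTiter-Glo reagent was added and luminescence read after 20 min, giving ATP-based viability versus DMSO.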

[12] = CCTE_Padilla_ZF_144hpf_TERATOSCORE: (Legacy) CCTE's 144 Hour Post-fertilization zebrafish Assay Teratoscore, Padilla Lab (AID 2283679; active = hit-call score of the fitted dose curve at least 0.9, where 1 is the maximum; inactive = score below 0.9;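 for AC50: zebrafish embryos with chorions exposed by immersion from 6-8 hpf to 5 dpf with daily renewal; teratogenicity score from eye scoring of death hatching and malformations at 144 hpf; higher score means more developmental defects relative to DMSO baseline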)
Procedure, shortened: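 Larvae scored by eye at 144 hpf for death, hatching and malformations after a day in clean Hanks'. Before that, daily-renewed exposure at 80 uM (0.4% DMSO, 26C) from roughly 6-8 hpf through 5 dpf, 4 embryos per chemical.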

[13] = STM_H9_OrnithineISnorm_perc: Stemina devTOX quickPredict H9 human embryonic stem cell (hESC)-based Assay for Ornithine (ORN) Metabolite Biomarker, Normalized (AID 2283712; active = hit-call score of the fitted dose curve at least 0.9, where 1 is the maximum; inactive = score below 0.9;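 note: ornithine released into spent medium during last day measured by mass spectrometry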)
Procedure, shortened: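 Ornithine secreted by H9 hESCs after 72h compound treatment (daily media/compound renewal) was quantified in final-day media by UPLC-HRMS. Values are isotope-standard-normalized, expressed relative to 0.1% DMSO, fitted in positive direction.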

[14] = read-out: solute carrier (SLC22A6), SLC22A6 (gene 9356); test: LTEA_HepaRG_SLC22A6: Life Technologies and Expression Analysis (LTEA) Assay for solute carrier (SLC22A6) using HepaRG (AID 2283653; active = hit-call score of the fitted dose curve at least 0.9, where 1 is the maximum; inactive = score below 0.9); conditions: mRNA level, 48 h; actives raise or lower the signal
Procedure, shortened: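 SLC22A6 transcript was measured by TaqMan qRT-PCR, normalized to three housekeeping genes, after 48 h duplicate exposure of HepaRG cells (100 uM top, half-log steps, 0.5% DMSO); bidirectional fit against vehicle.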

[15] = Tanguay_ZF_120hpf_TRUN_legacy: (Legacy) Oregon State University Tanguay Lab 120 Hour Post-fertilization zebrafish Assay for Truncated Body (AID 2283655)
Procedure, shortened: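 Binary presence/absence of truncated body is recorded at 120 hpf by brightfield, with non-mortality endpoints skipped after death. Exposure is static from 6 hpf in sealed dark plates at 28C, using dechorionated wild-type zebrafish, 0.64% DMSO.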

[16] = read-out: solute carrier (SLC10A1), SLC10A1 (gene 6554); test: LTEA_HepaRG_SLC10A1: Life Technologies and Expression Analysis (LTEA) Assay for solute carrier (SLC10A1) using HepaRG (AID 2283657; active = hit-call score of the fitted dose curve at least 0.9, where 1 is the maximum; inactive = score below 0.9); conditions: mRNA level, 48 h; actives raise or lower the signal
Procedure, shortened: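 HepaRG, 48 h exposure, 8-pt half-log curve from 100 uM in 0.5% DMSO, duplicates. Read-out: TaqMan qRT-PCR of SLC10A1 mRNA, normalized to three housekeeping genes. Gain/loss fit vs DMSO baseline.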

[17] = read-out: matrix metalloproteinase-1 (MMP1), MMP1 (gene 4312); test: LTEA_HepaRG_MMP1: Life Technologies and Expression Analysis (LTEA) Assay for matrix metalloproteinase-1 (MMP1) using HepaRG (AID 2283658; active = hit-call score of the fitted dose curve at least 0.9, where 1 is the maximum; inactive = score below 0.9); conditions: mRNA level, 48 h; actives raise or lower the signal
Procedure, shortened: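 qRT-PCR (TaqMan, Fluidigm arrays) of MMP1 transcript, normalized against three housekeeping genes and fitted in both directions relative to 0.5% DMSO vehicle. Human HepaRG cultures received duplicate 48 h exposures across 8 points, highest 100 uM with half-log steps.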

[18] = Tanguay_ZF_120hpf_TR_legacy: (Legacy) Oregon State University Tanguay Lab 120 Hour Post-fertilization zebrafish Assay for Touch Response (AID 2283667)
Procedure, shortened: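 Binary touch-response call at 120 hpf, analysed as gain of signal versus DMSO baseline. Wild-type 5D larvae, static exposure at 28C, 0.64% DMSO final; 5uM trimethyltin chloride as positive control.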

[19] = read-out: Cytochrome P450 (CYP24A1_1), CYP24A1 (gene 1591); test: LTEA_HepaRG_CYP24A1_1: Life Technologies and Expression Analysis (LTEA) Assay for Cytochrome P450 (CYP24A1_1) using HepaRG (AID 2283671; active = hit-call score of the fitted dose curve at least 0.9, where 1 is the maximum; inactive = score below 0.9); conditions: mRNA level, 48 h; actives raise or lower the signal
Procedure, shortened: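 Readout is CYP24A1 transcript level by qRT-PCR, normalized to three housekeeping genes, with gain or loss of signal fitted against 0.5% DMSO. Human HepaRG cells received compound for 48 h at up to 100 uM.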

[20] = read-out: kallikrein-3 (KLK3), KLK3 (gene 354); test: LTEA_HepaRG_KLK3: Life Technologies and Expression Analysis (LTEA) Assay for kallikrein-3 (KLK3) using HepaRG (AID 2283652; active = hit-call score of the fitted dose curve at least 0.9, where 1 is the maximum; inactive = score below 0.9); conditions: mRNA level, 48 h; actives raise or lower the signal
Procedure, shortened: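 KLK3 transcript levels were measured by TaqMan qRT-PCR with normalisation to three housekeeping genes. HepaRG cultures received chemicals for 48 h at up to 100 uM (half-log, 8 points, 0.5% DMSO vehicle), fitted in both directions against DMSO.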

In the case of `Cc1ccccc1Cl`, the outcome [1] is reported as “inactive”, the outcome [2] is reported as “inactive” and the outcome [3] is reported as “inactive”. The outcome [4] was “inactive”, the outcome [5] was “inactive” and the outcome [6] was “inactive”. For the same compound, the outcome [7] was “inactive” and the outcome [8] was “inactive”.
For `CCOc1ccc2c(c1)C(C)=CC(C)(C)N2`, the outcome [1] was “inactive”, the outcome [2] was “inactive” and the outcome [3] was “inactive”. The outcome [4] was “inactive”, the outcome [5] was “inactive” and the outcome [6] was “inactive”. For the same compound, the outcome [7] was “inactive”, the outcome [8] was “inactive” and the outcome [9] was “inactive”. For the same compound, the AC50 [10] was 1.48 µM (active), the AC50 [11] was 48.8 µM (active) and the AC50 [12] was 57.7 µM (active). The outcome [13] was “inactive”.
With `CCCCN(CCCC)CCCC` the outcome [1] was “inactive”, the outcome [2] was “inactive” and the outcome [3] was “inactive”. The outcome [4] was “inactive”, the outcome [5] was “inactive” and the outcome [6] was “inactive”. The outcome [7] was “inactive”, the outcome [14] was “inactive” and the outcome [15] was “inactive”. The outcome [16] was “inactive”, the outcome [17] was “inactive” and the outcome [18] was “inactive”. The outcome [19] was “inactive”.
With `CN1CCN(Cc2cc(-c3ccc4[nH]c(=O)oc4c3)co2)[C@@H](c2ccc(F)cc2)C1` the outcome [1] was “inactive”, the outcome [2] was “inactive” and the outcome [3] was “inactive”. The outcome [4] was “inactive”, the outcome [5] was “inactive” and the outcome [6] was “inactive”. The outcome [7] was “inactive”, the outcome [8] was “inactive” and the AC50 [15] was 16.2 µM (active). The AC50 [12] was 18.6 µM (active) and the outcome [13] was “inactive”.
In the case of `CCCCCCCCCCC`, the outcome [1] is reported as “inactive”, the outcome [2] is reported as “inactive” and the outcome [3] is reported as “inactive”. For the same compound, the outcome [4] was “inactive”, the outcome [5] was “inactive” and the outcome [6] was “inactive”. The outcome [7] was “inactive”, the outcome [20] was “inactive” and the outcome [14] was “inactive”. The outcome [8] was “inactive”, the outcome [9] was “inactive” and the outcome [16] was “inactive”. The outcome [17] was “inactive”, the outcome [18] was “inactive” and the outcome [19] was “inactive”.
In the case of `COc1ccc2c(c1)c(CC(=O)O)c(C)n2C(=O)c1ccc(Cl)cc1`, the outcome [1] is reported as “inactive”, the outcome [2] is reported as “inactive” and the outcome [3] is reported as “inactive”. For the same compound, the outcome [4] was “inactive”, the outcome [5] was “inactive” and the outcome [6] was “inactive”. The outcome [7] was “inactive”, the outcome [8] was “inactive” and the outcome [15] was “inactive”. The outcome [9] was “inactive”, the AC50 [12] was 61.7 µM (active) and the AC50 [13] was 82.5 µM (active).
In the case of `CC(=O)OC/C=C(\C)CCC=C(C)C`, the outcome [1] is reported as “inactive”, the outcome [2] is reported as “inactive” and the outcome [3] is reported as “inactive”. The outcome [4] was “inactive”, the outcome [5] was “inactive” and the outcome [6] was “inactive”. For the same compound, the outcome [7] was “inactive”, the outcome [20] was “inactive” and the outcome [14] was “inactive”. For the same compound, the outcome [8] was “inactive”, the outcome [16] was “inactive” and the outcome [17] was “inactive”. For the same compound, the outcome [10] was “inactive”, the AC50 [11] was 24.6 µM (active) and the outcome [19] was “inactive”. For the same compound, the AC50 [12] was 52.8 µM (active).
For `CCOC(=O)CCC(=O)OCC`, the outcome [1] was “inactive”, the outcome [2] was “inactive” and the outcome [3] was “inactive”. The outcome [4] was “inactive”, the outcome [5] was “inactive” and the outcome [6] was “inactive”. The outcome [7] was “inactive”, the outcome [8] was “inactive” and the outcome [15] was “inactive”. The outcome [9] was “inactive”.
In the case of `COCCOCCOC`, the outcome [1] is reported as “inactive”, the outcome [2] is reported as “inactive” and the outcome [3] is reported as “inactive”. The outcome [4] was “inactive”, the outcome [5] was “inactive” and the outcome [6] was “inactive”. For the same compound, the outcome [7] was “inactive”, the outcome [8] was “inactive” and the outcome [15] was “inactive”. For the same compound, the outcome [12] was “inactive” and the outcome [13] was “inactive”.
For `Cc1ccc2ncccc2c1`, the outcome [1] was “inactive”, the outcome [2] was “inactive” and the outcome [3] was “inactive”. The outcome [4] was “inactive”, the outcome [5] was “inactive” and the outcome [6] was “inactive”. The outcome [7] was “inactive”, the outcome [8] was “inactive” and the outcome [15] was “inactive”. The outcome [9] was “inactive”.
With `Cc1cc(=O)[nH]c(=S)[nH]1` the outcome [1] was “inactive”, the outcome [2] was “inactive” and the outcome [3] was “inactive”. For the same compound, the outcome [4] was “inactive”, the outcome [5] was “inactive” and the outcome [6] was “inactive”. The outcome [7] was “inactive”, the outcome [8] was “inactive” and the AC50 [10] was 0.593 µM (active). For the same compound, the outcome [11] was “inactive”.
In the case of `O=c1c(O)c(-c2ccc(O)c(O)c2)oc2cc(O)cc(O)c12`, the outcome [1] is reported as “inactive”, the outcome [2] is reported as “inactive” and the outcome [3] is reported as “inactive”. The outcome [4] was “inactive”, the outcome [5] was “inactive” and the outcome [6] was “inactive”. The outcome [7] was “inactive”, the outcome [8] was “inactive” and the outcome [15] was “inactive”. For the same compound, the outcome [9] was “inactive”, the AC50 [10] was 0.182 µM (active) and the AC50 [11] was 27.1 µM (active). For the same compound, the outcome [12] was “inactive” and the outcome [13] was “inactive”.
